The source of these data is PubChem BioAssay (Tox21).

Records with an inconclusive call do not appear. Activity calls are given as the source filed them. Calls follow the shape of the dose curve; as a rule, active = well fitted cell-killing curve with a large enough effect in the repeat runs; inconclusive = weak or mixed curves, or effect the other way; inactive = flat fitted curve, though single readings scatter.
% is scaled to controls: 0 for no effect and ±100 for the full control effect; potency is read from the fitted curve at half-maximal effect.

The nature of this experiment: qHTS assay to identify small molecule antagonists of the retinoid acid receptor (RAR) signaling pathway - cell viability counter screen (AID 1159551). Also: nearly all actives have a fitted effect of over 35% in size. To be noted: C3RL4 cells viability, ATP luminescence (CellTiter-Glo), 6 h; series mostly up to 92.4 µM; activity change, negative = cytotoxicity: at the top concentration. The source says: U.S. Tox21 Program National Center for Advancing Translational Sciences [NCATS] NIH Chemical Genomics Center [NCGC] U.S. Environmental Protection Agency [EPA] National Institutes of Environmental Health Sciences [NIEHS] National Toxicology Program [NTP] U.S. Food and Drug Administration [FDA] Tox21 Assay Overview: All-trans Retinoic acid (atRA) is the potent natural metabolite of retinol and plays an important role in normal embryonic development and maintenance of cellular phenotype in adult animals. atRA is the activating ligand for the retinoic acid receptors (RARs) which form heterodimers with retinoid X receptors (RXRs) on the retinoic acid response element (RARE). Through activation of the RAR/RXRs nuclear receptors, atRA regulates the transcription of a large number of protein-coding genes and regulatory RNAs. Intracellular levels of atRA are controlled by the retinol signaling pathway (RSP) that regulates the biosynthesis and catabolism of atRA to maintain physiological levels. Chemicals that interfere with the RSP can cause abnormal intracellular levels of atRA and therefore are potential developmental toxicants. To assess compounds for the potential adverse effect on embryonic development through interfering with retinol signaling, a cell-based RARE luciferase reporter gene assay was used. C3RL4 cell line (OARSA/CFSAN/FDA, Laurel, MD) was used to screen Tox21 10K compound library for identifying inhibitors of the RSP. Also cytotoxicity was assessed by determining the viability of cells based on the quantitation of ATP.
Tox21 Assay Protocol Summary: C3RL4 cells were seeded at 1,000/well in 4 uL of assay medium into white solid 1,536-well tissue culture plates (Greiner Bio-One North America Inc. Monroe, NC) using a Multidrop Combi (Thermo Scientific, Waltham, MA) dispenser. After incubation at 37 C and 5% CO2 for an overnight, 23 nL of compounds dissolved in DMSO, positive control or DMSO only were transferred by a Pintool station (Kalypsys, San Diego, CA). One ul of 1 uM (final concentration) of Retinol was added right after the compound addition by using a Flying Reagent Dispenser (FRD) (Aurora Discovery, San Diego, CA). After 6 hr incubation at 37 C and 5% CO2, 5 uL of CellTiter-Glo reagent (Promega Corporation, Madison, WI) was added to each assay plate using an FRD. Luminescence was quantified on a ViewLux plate reader (PerkinElmer, Waltham, MA) after 30 min incubation at room temperature.
In general terms: Quantitative high-throughput screening tests each substance at several concentrations.
In the case of `C=CCCCCCCCCCCCCCCCC`, the activity change, negative = cytotoxicity is 0.367% [at 8.39 µM] (inactive).
Still for that read-out and setting: the value for `CC(=O)[C@H]1CC[C@H]2[C@@H]3C=CC4=CC(=O)CC[C@@]4(C)[C@@H]3CC[C@]12C` was -0.21% [at 42.5 µM] (inactive).
As for `COc1ccccc1N=Nc1c(S(=O)(=O)O)cc2cc(S(=O)(=O)O)cc(NC(C)=O)c2c1O`, the Potency is 22.9 µM (active).
Consider `O=C(CCC1CCN(Cc2ccccc2)CC1)c1ccc2c(c1)NCCCC2`, for which the “activity change, negative = cytotoxicity” value was -0.0595% [at 42.5 µM] (inactive).
Same read-out and setting: the result for `CC1=CC(O)CC(C)(C)C1` (stereo not given) reads 0.405% (inactive); that for `O=C(CCCN1CCC(O)(c2ccc(Br)cc2)CC1)c1ccc(F)cc1`, -7.04% [at 42.5 µM] (inactive); that for `CCCCCCCCCCCC[N+](C)(C)CC(=O)[O-]`, -2.9% (inactive).
The same measure, in the same setting: the value for `COCCOC(=O)C1=C(C)NC(C)=C(C(=O)OC/C=C/c2ccccc2)C1c1cccc([N+](=O)[O-])c1` (stereo not given) was 1.8% [at 42.5 µM] (inactive); that for `CC(=O)Nc1ccccc1C` was -0.836% (inactive).
The same measure, in the same setting: the value for `O=C1NCCN1` was -2.33% (inactive); that for `CCCOc1ccc(S(=O)(=O)N2CCN(CC)CC2)cc1-c1nc2c(CC)n(Cc3ccccn3)nc2c(=O)[nH]1` was 4.76% (inactive); that for `CCC(C(=O)OCCOCCN(CC)CC)c1ccccc1` (stereo not given) was -0.36% [at 42.5 µM] (inactive).
For the compound `CC(C)(O)c1ccccc1CC[C@@H](SCC1(CC(=O)O)CC1)c1cccc(/C=C/c2ccc3ccc(Cl)cc3n2)c1`, the “activity change, negative = cytotoxicity” value was 2.07% [at 42.5 µM] (inactive).
The same measure, in the same setting: the value for `c1cnc2c(n1)CCCC2` was -1.33% (inactive); that for `CCOc1cc(N)c(Cl)cc1C(=O)NCC1CN(Cc2ccc(F)cc2)CCO1` (stereo not given) was -1.33% [at 42.5 µM] (inactive); that for `COC(=O)Nc1nc2ccc(C(=O)c3cccs3)cc2[nH]1` was -1.24% [at 42.5 µM] (inactive).
Still for that read-out and setting: the result for `CO[Si](C)(OC)OC` reads 2.75% (inactive); that for `CC(=O)N(c1onc(C)c1C)S(=O)(=O)c1ccc(N)cc1`, 3.08% [at 42.5 µM] (inactive).
Same read-out and setting: the result for `CCC(C)(O)CCC=C(C)C` (stereo not given) reads 5.31% (inactive); that for `CC(=O)[C@H]1CC[C@H]2[C@@H]3C[C@H](C)C4=CC(=O)CC[C@]4(C)[C@H]3[C@@H](O)C[C@]12C`, 0.596% [at 42.5 µM] (inactive).
As to `CN1CCN(c2c(F)cc3c(=O)c(C(=O)O)cn4c3c2OCN4C)CC1`, the activity change, negative = cytotoxicity is -0.366% [at 19 µM] (inactive).
For `O=C(/C=C/c1ccccc1)OCCCc1ccccc1`, the “activity change, negative = cytotoxicity” value is -0.0395% (inactive).
Same read-out and setting: the result for `CC(=O)OCC(=O)[C@H]1CC[C@H]2[C@@H]3CCC4=CC(=O)CC[C@]4(C)[C@H]3CC[C@]12C` reads 0.512% [at 42.5 µM] (inactive); that for `C=CC(=O)NCOCC(C)C`, 3.61% (inactive).
The same measure, in the same setting: the result for `CCN(Cc1cccc(S(=O)(=O)O)c1)c1ccc(C(=C2C=CC(=[N+](CC)Cc3cccc(S(=O)(=O)[O-])c3)C=C2)c2ccccc2)cc1` reads 1.51% [at 42.5 µM] (inactive).
Still for that read-out and setting: the result for `OC/C(Br)=C(\Br)CO` reads -0.383% (inactive); that for `N#C[C@@H]1C[C@@H]2C[C@@H]2N1C(=O)[C@@H](N)C12CC3CC(CC(O)(C3)C1)C2`, -0.925% [at 42.5 µM] (inactive).
Consider `CC(C)(CCl)c1ccccc1`, for which the “activity change, negative = cytotoxicity” value is 0.939% (inactive).
The same measure, in the same setting: the result for `CN1C(=O)CC(C)(c2ccccc2)C1=O` (stereo not given) reads -1.33% [at 42.5 µM] (inactive).
The same measure, in the same setting: the result for `CCCCCCCC/C=C\CCCCCCCC(=O)OC(CO)CO` reads -1.91% (inactive); that for `CCCCCC=CCC=CCCCCCCCC(=O)OCC`, 0.495% [at 42.5 µM] (inactive); that for `O=c1[nH]c2ccc(S(=O)CCN3CCC(Cc4ccc(F)cc4)CC3)cc2o1` (stereo not given), -5.31% (inactive).
Turning to `CCOC(=O)N1CCC(n2c(=O)[nH]c3cc(Cl)ccc32)CC1`, the “activity change, negative = cytotoxicity” value was -0.599% [at 42.5 µM] (inactive).
On the same count and under the same terms, the value for `[O]=[Bi]` was -0.124% [at 8.39 µM] (inactive); that for `CCC(C(=O)OCCN(CC)CC)c1ccccc1` (stereo not given) was -1.44% [at 42.5 µM] (inactive); that for `CC(C)OCC1CO1` (stereo not given) was 2.12% (inactive).
Same read-out and setting: the value for `O=C(O)c1ccc(CO)o1` was -1.07% (inactive).
Same read-out and setting: the value for `N#C/C(=C1\SCC(c2ccccc2Cl)S1)n1ccnc1` (stereo not given) was 2.05% [at 42.5 µM] (inactive); that for `CCc1nn(CCCN2CCN(c3cccc(Cl)c3)CC2)c(=O)n1CCOc1ccccc1` was -5.35% [at 42.5 µM] (inactive); that for `O=C(CS)OCCOC(=O)CS` was 2.45% (inactive).
